Data taken from ChEMBL document CHEMBL4513216, “Probing the Open Global Health Chemical Diversity Library for Multistage-Active Starting Points for Next-Generation Antimalarials” (ACS Infect Dis, 2020).
The campaign covered roughly 69,000 compounds. About 8,600 (12%) showed an effect of 50% or more. This is one part of a sample in which strong results are shown more often than they occur.

Each molecule was assayed on Plasmodium berghei (assay: Screen against P. berghei liver stage (PbLuc), transformed with Luciferase, at 10uM). Conditions: tested at 10 uM.
Format: functional, HepG2

Compound | INHIBITION [%]
CCN(CC)C(=O)CNC(=O)N1CCC(c2ccccc2)C1 (stereo not given) | 43.7
COc1ccc(CN2CCN(C(C)=O)CC3(CC(=O)N(C)C3)C2)cc1 (stereo not given) | -7.6
CN1CCN(C(=O)c2ncn3c2CN(C)S(=O)(=O)c2ccccc2-3)CC1 | -79.8
COCCN1CCN(CCCS(C)(=O)=O)CC1C (stereo not given) | 25.7
Cc1noc(C)c1CC(=O)N1CCCN(Cc2cscn2)CC1 | 57.4
CO[C@@H]1CCN(Cc2c(C)noc2C)[C@@H]2CN(Cc3cccnc3)C[C@@H]21 | 22.6
O=C(O)CCCC(=O)NCC1(O)CCN(c2ccnc3cccnc23)C1 (stereo not given) | 17.25
CC(C)c1nc(CC(=O)Nc2cnccc2O)cs1 | 29.4
COc1ccc(C)cc1-n1c(COC(C)C)n[nH]c1=O | 72.3
Cn1cc(I)c(C(=O)NC2CCCCC2)n1 | 25.4
Cc1nc(COc2ccc(CNCCn3cccn3)cc2)cs1 | 88.5
CSCC(=O)N1CCCC(CCC(=O)N(C)CCc2ccccn2)C1 (stereo not given) | 29.2
CCNC(=O)N1CCC(n2ccc(C(F)(F)F)n2)CC1 | 40.6
COc1ccccc1Oc1ncccc1CNC(=O)C1COC(=O)N1 (stereo not given) | 41.3
CCc1cc(NC2CCC(N)CC2)n2nc(C)c(C)c2n1 (stereo not given) | 14.1
CCOc1cccc(CNC2CCCN(Cc3noc(C)n3)C2)c1 (stereo not given) | 47
Cn1cccc1C(=O)N1C[C@@H](OCc2ccncc2)[C@@H]2OCCC[C@@H]21 | 42.5
Cc1cnn(CC(C)NCc2ccc(OCc3noc(C)n3)cc2)c1 (stereo not given) | -79.3
CCOc1ccc(Br)cc1C1CCCN1 (stereo not given) | 16.8
CCN(CC)c1nc2sc(C(=O)N3CCNC(=O)C3)cc2s1 | -81.7
CNc1nc(C(=O)N2CCCN(c3ccnc(C)c3)CC2)cs1 | -10.6
Cc1ccc(C(CNCc2cccn2C)N2CCOCC2)s1 (stereo not given) | 38
CNC(=O)N1CC[C@@H]2CN(Cc3cccnc3)S(=O)(=O)[C@@H]2CC1 | 22.2
O=S(=O)(NC1CCC12CCN(CC1CCOCC1)CC2)c1ccccc1 (stereo not given) | 36.4
CC(C)N1CCC2(CCNCC2)C1=O | -25.8
COCCOCC(=O)N1C[C@@H]2CC[C@H]1CN(C1Cc3ccccc3C1)C2 | -62.1
Cc1n[nH]cc1CNC1CCN(c2ccc(F)cc2)CC1 | 49.9
Cn1cnc(S(=O)(=O)N2CC3(CCN(c4ccccc4)C3)C2)c1 | 53
Cn1cc(C(=O)N[C@H]2CN(Cc3nccs3)[C@@H]3CCCO[C@H]23)cn1 | -8.94
Cc1cc(O)nc(C2CCN(C(=O)CO)CC2)n1 | 30.55
